# PubChem BioAssay (EPA / NIEHS)
# Results filed as inconclusive are left out. Activity calls are given as the source filed them. The calls were made as follows, unless noted: active = hit-call score of the fitted dose curve at least 0.9, where 1 is the maximum; inconclusive = response in the unintended direction; inactive = score below 0.9.
# Experiments:
# [1] = read-out: glucuronosyltransferase (UGT1A1), UGT1A1 (gene 54658); experiment: CLD_UGT1A1_6hr: CellzDirect (CLD) Gene Expression Assay for glucuronosyltransferase (UGT1A1) at 6 hours (AID 2283672)
# Method in brief: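 UGT1A1 mRNA induction, read by quantitative nuclease protection assay, 6 h after dosing primary human hepatocytes (two donors, 0.2% DMSO vehicle). Gain of signal fitted relative to vehicle.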
# [2] = read-out: ABC Transporter (ABCB11), ABCB11 (gene 8647); experiment: CLD_ABCB11_24hr: CellzDirect (CLD) Gene Expression Assay for ABC Transporter (ABCB11) at 24 hours (AID 2283674; active = hit-call score of the fitted dose curve at least 0.9, where 1 is the maximum; inactive = score below 0.9)
# Method in brief: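 ABCB11 transcript was quantified by qNPA chemiluminescence in cultured human liver hepatocytes 24 hours after dosing. Fresh dosing solutions were applied on consecutive days, against a 0.2% DMSO vehicle. Cytotoxicity was noted by phase-contrast morphology.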
# [3] = read-out: ABC Transporter (ABCB11), ABCB11 (gene 8647); experiment: CLD_ABCB11_6hr: CellzDirect (CLD) Gene Expression Assay for ABC Transporter (ABCB11) at 6 hours (AID 2283675);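 also: hits raise ABCB11 mRNA level so AC50 marks induction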
# Method in brief: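 Read-out was ABCB11 mRNA gain of signal by quantitative nuclease protection assay, relative to 0.2% DMSO vehicle, 6 h post-dose. Cells were primary human hepatocytes from two donors, treated across multiple concentrations; phase-contrast cytotoxicity noted yes/no.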
# [4] = CLD_ACTIN_6hr: CellzDirect (CLD) Gene Expression Assay for Baseline Control (Actin) at 6 hours (AID 2283676);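 also: active means increased actin mRNA relative to DMSO vehicle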
# Method in brief: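 Baseline actin transcript level measured by qNPA (S1 nuclease protection, chemiluminescence) in human hepatocyte cultures 6 h after chemical exposure; 0.2% DMSO vehicle as reference, cytotoxicity noted from morphology.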
# [5] = CCTE_Padilla_ZF_144hpf_TERATOSCORE: (Legacy) CCTE's 144 Hour Post-fertilization zebrafish Assay Teratoscore, Padilla Lab (AID 2283679; active = hit-call score of the fitted dose curve at least 0.9, where 1 is the maximum; inactive = score below 0.9;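 as to AC50: zebrafish embryos with chorions exposed by immersion from 6-8 hpf to 5 dpf with daily renewal; teratogenicity score from eye scoring of death hatching and malformations at 144 hpf; higher score means more developmental defects relative to DMSO baseline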)
# Method in brief: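 Larvae scored by eye at 144 hpf for death, hatching and malformations after a day in clean Hanks'. Before that, daily-renewed exposure at 80 uM (0.4% DMSO, 26C) from roughly 6-8 hpf through 5 dpf, 4 embryos per chemical.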
# [6] = CLD_ACTIN_24hr: CellzDirect (CLD) Gene Expression Assay for Baseline Control (Actin) at 24 hours (AID 2283670)
# Method in brief: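 This 24 h qNPA (S1 nuclease protection, chemiluminescence) actin transcript readout in cultured human liver primary cells serves as baseline control. Signal is fitted upward relative to 0.2% DMSO; chemicals tested at multiple concentrations across two donor preparations.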
# [7] = read-out: xenobiotic metabolism (CYP1A1), CYP1A1 (gene 1543); experiment: CLD_CYP1A1_24hr: CellzDirect (CLD) Gene Expression Assay for xenobiotic metabolism (CYP1A1) at 24 hours (AID 2283673);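 also: CYP1A1 mRNA level by quantitative nuclease protection with chemiluminescence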
# Method in brief: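 Transcript levels were read at 24 h by qNPA chemiluminescence in human liver primary cells. Cells got daily fresh dosing at multiple concentrations (vehicle 0.2% DMSO). Induction fitted upward against DMSO; phase-contrast cytotoxicity annotated.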
# [8] = read-out: Cytochrome P450 3A4 (Homo sapiens) (UniProt P08684); experiment: CLD_CYP3A4_6hr: CellzDirect (CLD) Gene Expression Assay for xenobiotic metabolism (CYP3A4) at 6 hours (AID 2283680)
# Method in brief: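 CYP3A4 mRNA induction, 6 h after dosing of cultured primary human hepatocytes from two donors, read by quantitative nuclease protection (qNPA, chemiluminescence). Vehicle 0.2% DMSO as baseline; morphology-based cytotoxicity annotated yes/no.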
# [9] = read-out: Cytochrome P450 2B6 (Homo sapiens) (UniProt P20813); experiment: CLD_CYP2B6_6hr: CellzDirect (CLD) Gene Expression Assay for xenobiotic metabolism (CYP2B6) at 6 hours (AID 2283677);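 also: actives raise CYP2B6 transcript above DMSO baseline so AC50 marks an inducer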
# Method in brief: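 CYP2B6 transcript levels, read by chemiluminescent qNPA, were fitted for increase versus DMSO baseline; cultured human liver hepatocytes from two donor preparations were harvested 6 h after exposure to test chemicals at multiple concentrations.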
# Chain of Cytochrome P450 3A4 (Homo sapiens) (P08684 whole entry, looked up): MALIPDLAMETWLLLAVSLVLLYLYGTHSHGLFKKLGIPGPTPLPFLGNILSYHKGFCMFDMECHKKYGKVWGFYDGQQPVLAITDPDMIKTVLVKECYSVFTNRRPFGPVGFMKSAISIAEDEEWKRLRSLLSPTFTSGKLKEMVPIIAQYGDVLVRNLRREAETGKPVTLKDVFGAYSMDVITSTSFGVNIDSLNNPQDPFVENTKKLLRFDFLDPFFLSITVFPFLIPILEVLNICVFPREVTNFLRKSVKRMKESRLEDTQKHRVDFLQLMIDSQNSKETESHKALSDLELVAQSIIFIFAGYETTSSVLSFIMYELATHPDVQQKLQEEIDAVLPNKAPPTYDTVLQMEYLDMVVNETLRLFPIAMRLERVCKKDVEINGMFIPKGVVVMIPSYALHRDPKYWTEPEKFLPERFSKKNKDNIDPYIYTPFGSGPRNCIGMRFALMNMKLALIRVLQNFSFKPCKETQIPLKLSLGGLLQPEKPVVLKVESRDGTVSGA
structure (smiles),measurement,setting,value
COP(=S)(OC)SCn1nnc2ccccc2c1=O,AC50,[1],1.73 µM (active)
same,outcome,[2],inactive
same,outcome,[3],inactive
same,outcome,[4],inactive
same,AC50,[5],15.2 µM (active)
CCCCC(O)(Cn1cncn1)c1ccc(Cl)cc1Cl (stereo not given),outcome,[6],inactive
same,outcome,[1],inactive
same,outcome,[4],inactive
same,AC50,[5],36.5 µM (active)
Clc1nc(Cl)nc(Nc2ccccc2Cl)n1,outcome,[6],inactive
same,outcome,[7],inactive
same,outcome,[2],inactive
same,outcome,[3],inactive
same,outcome,[4],inactive
same,AC50,[5],52 µM (active)
same,outcome,[8],inactive
COC(=O)NS(=O)(=O)c1ccc(N)cc1,AC50,[1],20 µM (active)
same,outcome,[2],inactive
same,outcome,[3],inactive
same,outcome,[4],inactive
same,outcome,[5],inactive
CCOc1nc(C(Cl)(Cl)Cl)ns1,outcome,[6],inactive
same,outcome,[3],inactive
same,outcome,[4],inactive
same,outcome,[5],inactive
CCOc1nc(F)cc2nc(S(=O)(=O)Nc3c(Cl)cccc3Cl)nn12,outcome,[2],inactive
same,outcome,[3],inactive
same,outcome,[5],inactive
OC(c1ccc(Cl)cc1)(c1ccc(Cl)cc1)C(Cl)(Cl)Cl,AC50,[7],20 µM (active)
same,outcome,[2],inactive
same,outcome,[3],inactive
same,AC50,[9],3.96 µM (active)
same,AC50,[5],12 µM (active)
same,AC50,[8],3.68 µM (active)
CC(C)N1C(=O)N(c2ccccc2)CSC1=NC(C)(C)C,outcome,[2],inactive
same,outcome,[3],inactive
same,outcome,[4],inactive
same,AC50,[5],1.48 µM (active)
CCNC(=O)NC(=O)C(C#N)=NOC,outcome,[2],inactive
same,AC50,[5],33.1 µM (active)
CC1(C)C(C=C(Cl)Cl)C1C(=O)OC(C#N)c1cccc(Oc2ccccc2)c1 (stereo not given),outcome,[4],inactive
same,AC50,[5],0.284 µM (active)
CC(C)(C)C(=O)C(Oc1ccc(Cl)cc1)n1cncn1 (stereo not given),AC50,[7],9.03 µM (active)
same,outcome,[3],inactive
same,AC50,[5],17.4 µM (active)
N#Cc1c(Cl)cccc1Cl,outcome,[3],inactive
same,outcome,[4],inactive
same,outcome,[5],inactive
C=CCOC(=O)C(C)(C)OC(=O)c1cc(-n2c(=O)cc(C(F)(F)F)n(C)c2=O)ccc1Cl,outcome,[3],inactive
same,AC50,[5],0.00588 µM (active)
C=C(C)CN(CC)c1c([N+](=O)[O-])cc(C(F)(F)F)cc1[N+](=O)[O-],outcome,[2],inactive
same,outcome,[4],inactive
same,outcome,[5],inactive
COP(=S)(OC)Oc1ccc([N+](=O)[O-])c(C)c1,outcome,[3],inactive
same,outcome,[4],inactive
same,AC50,[5],50 µM (active)
COCC(C)N(C(=O)CCl)c1c(C)csc1C (stereo not given),outcome,[2],inactive
same,outcome,[3],inactive
same,outcome,[4],inactive
same,AC50,[5],60.8 µM (active)
CNC(=O)N(C)c1nnc(C(C)(C)C)s1,outcome,[7],inactive
same,outcome,[4],inactive
same,outcome,[5],inactive
CCN(CC)C(=O)C(C)Oc1cccc2ccccc12 (stereo not given),outcome,[5],inactive
O=c1n(Cl)c(=O)n(Cl)c(=O)n1Cl,outcome,[2],inactive
same,outcome,[3],inactive
same,outcome,[5],inactive
same,outcome,[8],inactive
Cc1cc(C)nc(Nc2ccccc2)n1,AC50,[9],0.994 µM (active)
same,outcome,[5],inactive
